Data on 8 molecules can be found in PubChem BioAssay (NCI).

Compounds without any hit were thinned out: in the full panel of roughly 83,000, 20% have a hit.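 Negative percent growth values reflect cell death: -40 means 40% of the cells present at the start died, and -100 means all died.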 Values without a mark were called inactive. The source made the active and inactive calls. Rule for the calls: active = growth percent below 10; inactive = the rest.

Holding throughout (test): NCI-60 one-dose screen, 48 h (100 = growth as untreated, 0 = no growth, -100 = all killed)
Common to all, as to settings: 10 µM unless noted

Test [1] has as its system HCT-15 colon.
Test [2] deals with HT29 colon.
Test [3] concerns SNB-75 CNS.
The test system of test [4] is SNB-19 CNS.
For test [5], the system named is U251 CNS.
Test [6] deals with PC-3 prostate.
Test [7] has as its system SK-MEL-5 melanoma.
For test [8], the system named is UACC-62 melanoma.
Test [9] concerns LOX IMVI melanoma.
Test [10] concerns SK-MEL-28 melanoma.
Test [11] deals with SK-MEL-2 melanoma.
The test system of test [12] is EKVX NSCLC.
Test [13] deals with SN12C renal.
Test [14] deals with UO-31 renal.
Test [15] relates to TK-10 renal.
Test [16] has as its system ACHN renal.
Test [17] deals with CAKI-1 renal.
The test system of test [18] is A498 renal.
Test [19] deals with CCRF-CEM leukemia.
Test [20] relates to MOLT-4 leukemia.

For `CC(C)=CC(=O)N[C@@H]1CC2CCC3C(CC[C@@]4(C)C3CC[C@@H]4C(C)N(C)C)[C@@]2(C)C[C@@H]1O` (stereo not given in full), the growth in test [1] is 2.93% (active); in test [2], -4.96% (active); in test [3] it was 56.1%; in test [4] it was 86.3%; in [5] it was 56.7%; in test [6], 44.6%. The growth in test [7] was 10.1%; in [8], 44.6%; in test [9], 1.62% (active); in test [10], -28% (active); in test [11] it was 124%; in test [12] it was 32.9%. In addition, the growth in test [13] is 71.3%; in test [14], 10.1%; in test [15] it was 84.5%; in test [16] it was 69.6%; in [17], 76.6%; in test [18], 67.2%. Further, the values for the growth in [19] and in test [20] were 30% and -7.31% (active), respectively.
With `Cc1ccc(N=Nc2c(N)nn(-c3ccccc3)c2N)cc1`, the growth in test [1] was 21%; in test [2] it was 11.7%; in test [3] it was 32.6%; in [4] it was 46.7%; in test [5] it was 28.2%; in test [6], 56.7%. Besides, the growth in test [7] is -18.6% (active); in [8], 31.5%; in test [9], 47.1%; in test [10], 56.8%; in [11] it was 41.2%; in [12], 29.9%. The growth in test [13] was 45.4%; in [14] it was 45.1%; in test [15], 43.6%; in test [16] it was 47.6%; in [17], -2.05% (active); in test [18] it was 49.9%. Besides, the growth in test [19] was 8.89% (active); in test [20], 23.5%.
On to `CCCCn1sc(=O)n(Cc2ccc(CNC(=O)OCc3ccc4c(Br)cc(Br)c(O)c4n3)cc2)c1=O`, for which the growth was 9.07% (active) in [1]; 96.4% in test [2]; 14.4% in test [3]; 37.4% in test [4]; 11.2% in test [5]; 18.9% in test [6]. The growth was -35.2% (active) in test [7]; 37.6% in test [8]; 22.9% in [9]; 67.4% in test [10]; 45.6% in [11]; 103% in test [12]. Moreover, the growth was 29.5% in test [13]; 42.7% in test [14]; 74.8% in test [15]; 33.6% in test [16]; 22.4% in [17]; -7.85% (active) in [18]. Moreover, the growth was 18.1% in test [19] and 14.6% in test [20].
For the molecule `Cc1nc2sc(C(=O)Nc3cccc(Cl)c3)c(N)c2cc1C(O)c1ccccc1` (stereo not given), the growth in [1] was 14.2%; in test [2], 14.9%; in test [3], 46.9%; in test [4], 33.4%; in test [5], 10.2%; in test [6], 28.1%. Besides, the growth was 11% in [7]; 31.5% in test [8]; 45.3% in [9]; 56% in test [10]; 49.9% in test [11]; 44.6% in test [12]. Also, the growth is 24.4% in test [13]; 45.7% in [14]; 62.4% in test [15]; 30.5% in [16]; 46.4% in [17]; 8.38% (active) in [18]. The growth in test [19] was 17.1%; in test [20], 14.5%.
For the molecule `c1ccc(CCc2ccccc2-c2cc(-c3ccccc3)on2)cc1`, the growth in [1] was 83.6%; in test [2], 68.2%; in [3], 80.5%; in test [4], 90.3%; in [5], 95.3%; in [6], 89.1%. Besides, the growth in [7] was 78.9%; in test [8], 71.1%; in test [9], 92.2%; in test [10] it was 93.9%; in test [11], 86.4%; in [12], 86.4%. For the same molecule, the growth in [13] was 85.5%; in test [14], 75.5%; in [15], 110%; in [16] it was 89.2%; in test [17] it was 92.2%; in test [18], 89%. The growth in test [19] is 82.7%; in test [20], 73.1%.
For `CCCn1c(=S)sc2c1nc(C)n1c(Nc3ccccc3)nnc21`, the growth in test [1] was 74.8%; in test [2] it was 87.5%; in [3], 102%; in test [4] it was 70.8%; in test [5] it was 60.9%; in test [6], 93.5%. Further, the growth was 35% in test [7]; 32.3% in test [8]; 66.2% in test [9]; 104% in test [10]; -0.18% (active) in test [11]; 36.6% in [12]. For the same molecule, the growth in [13] was 55.6%; in [14], 71.6%; in test [15], 86.7%; in test [16] it was 82.8%; in test [17] it was 93.9%; in test [18], 57.2%. Further, the growth in test [19] was 66.3%; in test [20], 31.1%.
With `COc1cc(Nc2c3ccc(Cl)cc3nc3ccc(OC)cc23)c2ncccc2c1`, the growth in [1] is 23.8%; in [2], 38.1%; in [3], 70.1%; in [4], 66.6%; in test [5], 31.5%; in [6], 38%. In addition, the growth is 33% in [7]; 36.4% in [8]; 29.3% in [9]; 50% in test [10]; 78.6% in [11]; 39.2% in [12]. The growth was 52.5% in [13]; 26.9% in test [14]; 44.7% in test [15]; 31.2% in [16]; 32.2% in test [17]; 62.4% in test [18]. In addition, the growth in test [19] is 26.9%; in test [20], 39.3%.
As to `CC1=NN(c2ccc(Cl)cc2)CC1(C)N=O` (stereo not given), the growth in test [1] was 27.4%; in test [2] it was 28.3%; in test [3], 75.7%; in [4], 97.9%; in [5] it was 91.5%; in [6], 91.9%. Also, the growth in test [7] is 95.4%; in test [8] it was 88.2%; in test [9], 28.1%; in test [10], 90.4%; in [11], 105%; in [12], 70.1%. Besides, the growth in [13] was 88.4%; in test [14], 32.8%; in test [15], 105%; in [16], 15.2%; in [17], 60.4%; in [18] it was 101%. In addition, the growth is 34% in [19] and 44.6% in [20].
